Experimental data: publication PMC4336329 (PLoS ONE, 2015)
The campaign covered roughly 310,000 compounds. About 14,000 (4.5%) showed an effect of 50% or more. The effect is printed as a negative number. What follows is part of a selection rich in strong results, with near analogues and random picks from the rest.

Biological target: human ether-à-go-go-related gene (hERG) potassium channel (human, UniProt Q12809)
Assay: primary screen, population patch clamp on CHO cells stably expressing hERG; higher = less effect of the substance
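Also: peak tail current of the secondary pulse compared with the same well before compound.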

Sequence of human ether-à-go-go-related gene (hERG) potassium channel (Q12809 whole entry, looked up): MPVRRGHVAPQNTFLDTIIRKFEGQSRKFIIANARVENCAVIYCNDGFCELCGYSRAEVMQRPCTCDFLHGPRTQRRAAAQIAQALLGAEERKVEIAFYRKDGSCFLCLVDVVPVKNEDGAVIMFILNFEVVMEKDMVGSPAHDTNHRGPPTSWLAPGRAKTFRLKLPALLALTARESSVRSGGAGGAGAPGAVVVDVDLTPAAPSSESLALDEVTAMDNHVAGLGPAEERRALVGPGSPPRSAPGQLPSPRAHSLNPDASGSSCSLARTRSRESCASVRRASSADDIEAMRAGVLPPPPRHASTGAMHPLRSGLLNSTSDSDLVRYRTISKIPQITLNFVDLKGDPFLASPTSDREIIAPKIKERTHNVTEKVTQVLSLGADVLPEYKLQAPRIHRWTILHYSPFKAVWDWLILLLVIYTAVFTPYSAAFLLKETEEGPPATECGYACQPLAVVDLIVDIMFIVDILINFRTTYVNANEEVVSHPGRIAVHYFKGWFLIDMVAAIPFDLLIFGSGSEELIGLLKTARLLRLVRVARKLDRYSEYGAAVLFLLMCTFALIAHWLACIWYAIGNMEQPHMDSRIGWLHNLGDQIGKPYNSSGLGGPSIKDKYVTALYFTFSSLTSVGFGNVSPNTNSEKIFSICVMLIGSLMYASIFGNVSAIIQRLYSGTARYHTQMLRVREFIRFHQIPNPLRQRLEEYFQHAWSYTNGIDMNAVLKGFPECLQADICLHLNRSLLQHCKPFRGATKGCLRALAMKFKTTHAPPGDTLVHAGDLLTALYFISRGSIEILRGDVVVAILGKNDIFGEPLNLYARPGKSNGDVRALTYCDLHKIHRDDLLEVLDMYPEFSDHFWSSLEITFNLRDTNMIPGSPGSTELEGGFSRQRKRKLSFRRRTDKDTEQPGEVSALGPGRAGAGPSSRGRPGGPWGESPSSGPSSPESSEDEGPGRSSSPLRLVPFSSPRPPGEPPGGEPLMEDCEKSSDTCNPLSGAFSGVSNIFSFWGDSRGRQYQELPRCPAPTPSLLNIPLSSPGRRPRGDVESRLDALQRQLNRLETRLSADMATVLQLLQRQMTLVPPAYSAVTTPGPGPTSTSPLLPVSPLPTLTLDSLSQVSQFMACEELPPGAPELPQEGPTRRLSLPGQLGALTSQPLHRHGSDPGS

SMILES | hERG current change (%, negative = inhibition) at 10uM [%]
O=C(COc1ccc2ccccc2c1)Nc1ccccc1C(=O)O | 26.6
N=c1occ(C(=O)c2cc(F)ccc2O)cc1C(=O)NC1CCCCC1 | 0.995
CCN1CCN(C(=O)c2cc3cc(Cl)ccc3[nH]2)CC1 | -59.8
CCCCCCCCNC(=O)c1ccc(C)cc1 | 10.9
S=C(c1ccccc1)N(c1ccccc1)c1ccccc1 | 7.21
O=C(NN(CC(O)COc1ccccc1)CC(O)COc1ccccc1)c1ccccc1 (stereo not drawn) | -66.1
CCN(CC)CCN(Cc1cc2cc(C)ccc2[nH]c1=O)C(=S)NCc1ccco1 | -43.4
O=C(NCc1ccco1)C12CN(Cc3ccccc3)CC1C(c1ccc([N+](=O)[O-])cc1)=NO2 (stereo not drawn) | -70.8
CCOc1ccc(NC(=O)CSc2nc(=O)n(CCN3CCOCC3)c3c2CCCC3)cc1 | -28.1
COc1cccc(-c2cc(=O)[nH][nH]2)c1 | 18
CCOc1ccc(N(CC(=O)NC2CCCCC2)C(=O)CCCC(=O)Nc2ccccn2)cc1 | -0.443
COc1ccccc1CNC(=O)c1c(O)c2cc(OC)c(OC)cc2[nH]c1=O | 6.86
CC1CCN(c2nc(-c3cccnc3)nc3scc(-c4ccccc4)c23)CC1 | 15.4
CCCC(=O)NC(=S)Nc1cccc(NC(=O)c2ccccc2)c1 | -1.54
Cc1ccc(Cc2nnc(SCC(=O)Nc3c(C)cccc3C)[nH]c2=O)cc1 | -9.17
COc1ccc2[nH]c(C(=O)Nc3ccc(F)cc3Br)cc2c1 | 11.7
CCOC(=O)N1CCN(C(=O)C2CCN(S(=O)(=O)N3CCCC3)CC2)CC1 | 6.91
O=C(COC(=O)c1ccc(F)cc1F)Nc1cccnc1Cl | -56.3
CC(=O)N(C)c1ccc(NC(=O)c2cnn(C)c2)cc1 | 3.39

SMILES | hERG current change (%, negative = inhibition) at 10uM [%]
COc1ccccc1CNC(=O)c1ccc(N(C)S(=O)(=O)c2ccc(C)cc2)cc1 | 17.5
COc1ccccc1N1CCN(CCN2C(=O)CC(=C3c4ccccc4-c4ccccc43)C2=O)CC1.Cl | 0.408
Cc1cc(C)n(-c2nnc(C)n2NC(=O)c2cccc(Cl)c2)n1 | 11.1
Cc1ccc(C(C(=O)NC2CCCCC2)N(C(=O)CCCC(=O)Nc2ccccn2)c2ccc3c(c2)OCCO3)cc1 (stereo not drawn) | -3.99
CC(C)CCC(CCNCc1ccccn1)c1ccc2c(c1)OCO2.Cl (stereo not drawn) | -75.5
COc1cccc(Nc2ncnc3sc(C)cc23)c1.Cl | -8.64
CC(/C=C/c1ccc2c(c1)OCO2)=N\NC(=O)c1ccccc1 | 10.3
CCc1nnc(NC(=O)CCS(=O)(=O)c2ccccc2)s1 | 23.8
CC(=O)N1CCN(Cc2nc3cc(NC(=O)c4cccc(Br)c4)ccc3n2C)CC1 | -70
CCN1CCN(CCOCCOc2ccccc2)CC1.O=C(O)C(=O)O | 10.8
Cc1ccc[n+](CC(=O)c2ccccc2)c1.[Br-] | 13.7
CCN1CCN(C(=O)N(c2ccccc2)c2ccccc2)CC1 | 11.9
O=[N+]([O-])c1ccc(N2CCN(Cc3ccc(Br)o3)CC2)cc1 | -65.1
O=C(/C=C/c1ccc(F)cc1)Nc1ccc(S(=O)(=O)N2CCOCC2)cc1 | 9
O=C(CN(CC1CCCO1)C(=O)CNS(=O)(=O)c1ccccc1)NCc1ccc(F)cc1 (stereo not drawn) | 11.9
COc1ccc(CCNS(=O)(=O)c2cccc(F)c2)cc1OC | -1.75
CN(C)S(=O)(=O)c1cccc(NC(=O)Cn2cc(C(F)(F)F)cc(Cl)c2=O)c1 | 3.98
Cc1cnc(NC(=O)CSc2nnc(-c3cccs3)n2C)s1 | -59.4
CC(=O)c1c(C)[nH]c(C(=O)OCC(=O)Nc2cc(C(F)(F)F)ccc2N2CCOCC2)c1C | -56.1

SMILES | hERG current change (%, negative = inhibition) at 10uM [%]
c1ccc(Cn2cc(-c3ccccc3)cn2)cc1 | -2.61
CCOc1ccc(CN(C)C(=O)NNC(=O)c2ccc(C)cc2)cc1OC | 16.8
COC(=O)C1=C(c2ccc(S(C)(=O)=O)cc2)C[C@@H]2CC[C@H]1N2C(=O)NCc1cccc2ccccc12 | -61.6
O=C(Nc1ccccc1)/C(=C/c1ccc([N+](=O)[O-])cc1)NC(=O)c1ccco1 | 6.42
COCCCNC(=O)CCc1nc(-c2ccccc2)no1 | 9.36
CC[C@@H](C)C(NC(=O)OC(C)(C)C)c1cn([C@@H](Cc2cc3ccccc3[nH]2)C(=O)N2CCN(C(=O)OC(C)(C)C)CC2)nn1 (stereo partly drawn) | -13.4
O=C(CN1CCN(c2ccccc2O)CC1)NC(=O)NC1CCCC1 | -0.609
N#Cc1c(C(F)(F)F)cc(-c2ccccc2)nc1SCC(=O)N1CCOCC1 | -8.28
COc1ccccc1C(=O)Nc1ccnn1C1CCN(C(=O)c2ccoc2)CC1 | -47.4
COC(=O)C1=C(c2ccccc2)C[C@@H]2CC[C@H]1N2C(=O)NCCCOC(C)C | 0.331
CC(C)(C)n1nnnc1C(c1ccc(C(F)(F)F)cc1)N(Cc1ccc(F)cc1)Cc1ccco1 (stereo not drawn) | 8.86
CCN(CC(=O)Nc1ccccc1-c1ccccc1)Cc1nc2ccccc2c(=O)[nH]1 | -23.4
Cc1cccc(C(=O)N2CCN(c3ccc([N+](=O)[O-])c(NCc4ccco4)c3)CC2)c1 | -34
CCOCCCNC(=O)CCC(=O)NNc1nc2ccccc2c2nc(-c3ccccc3)nn12 | -47.5
O=C(NCCCc1ccccc1)c1ccc(CS(=O)Cc2ccc(Cl)cc2)o1 (stereo not drawn) | -74.3
CSc1ccc(S(=O)(=O)NCC(=O)OCC(=O)NCc2cccs2)cc1[N+](=O)[O-] | -44.5
Cn1cnc2c1c(=O)n(Cc1cccc(F)c1)c(=O)n2C | 12
O=C(O)c1ccccc1-c1nc2ccccc2c(=O)n1O | 14.9
CN(C)CCCN(C(=O)c1ccc(S(=O)(=O)N2CCc3ccccc3C2)cc1)c1nc2ccc(F)cc2s1.Cl | 1.76
